Results taken from PubChem BioAssay (EPA / NIEHS).
Records with an inconclusive call do not appear. Some structures have more than one record in an assay (separate samples or runs), and their calls can disagree. Calls of active or inactive are those of the source. How the source made its calls, unless noted: active means hit-call score of the fitted dose curve at least 0.9, where 1 is the maximum; inactive means score below 0.9.

assay: CCTE_Shafer_MEA_acute_LDH: CCTE's Lactate Dehydrogenase Assay for Cytotoxicity in the Neural Acute Assay, Shafer Lab (AID 2284086; active means hit-call score of the fitted dose curve at least 0.9, where 1 is the maximum;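 further: active means LDH release rises above DMSO vehicle level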)
How it was run: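 Medium collected from MEA wells of primary rat cortical cultures (DIV 13 or 15) immediately after 40 min chemical exposure is assayed spectrophotometrically for lactate dehydrogenase activity. Endpoint fitted in positive direction versus DMSO.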

| Structure (SMILES) | outcome |
| --- | --- |
| O=C(O)CCCCC(=O)O | inactive |
| NCC1(Cc2noc(=O)[nH]2)CCCCC1 | inactive |
| CNCc1cc(F)ccc1Oc1ccc(Cl)c(Cl)c1 | inactive |
| C=CCc1ccc(O)c(OC)c1 | inactive |
| Nc1ccc2c(c1)C(=O)c1ccccc1C2=O | inactive |
| CCCc1cc(=O)[nH]c(=S)[nH]1 | inactive |
| CCCCCCCCCCO | inactive |
| CCOC(=O)C(C)(C)Oc1ccc(Cl)cc1 | inactive |
| C[Si]1(C)O[Si](C)(C)O[Si](C)(C)O[Si](C)(C)O1 | inactive |
| COc1ccc2c(c1)c(CC(=O)O)c(C)n2C(=O)c1ccc(Cl)cc1 | inactive |
| NS(=O)(=O)c1cc2c(cc1Cl)NCNS2(=O)=O | inactive |
| Nc1ccccc1N | inactive |
| c1cc(-c2ccncc2)ccn1 | inactive |
| CN[C@H]1CC[C@@H](c2ccc(Cl)c(Cl)c2)c2ccc(S(N)(=O)=O)cc21 | inactive |
| CC(C)(C)c1cc(O)c(C(C)(C)C)cc1O | inactive |
| CN1CCCC1=O | inactive |
| COc1ccc(S(=O)(=O)N2C(=O)[C@@](c3ccccc3OC)(N3C[C@H](O)C[C@H]3C(=O)N(C)C)c3cc(Cl)ccc32)c(OC)c1 | inactive |

assay: CCTE_Shafer_MEA_dev_mutual_information_norm: CCTE's Neural Network Formation Assay for Mutual Information Normalization, Shafer Lab (AID 2284091);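 on AC50: mutual information between electrodes summarised as area under curve across four recording days; potency is for a decrease in mutual information relative to DMSO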
How it was run: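 Shared information across electrodes, tracked on days 5, 7, 9 and 12 of network development and collapsed as trapezoidal area under the curve. Rat cortical cultures were treated continuously from plating, with treatment renewed at feeds on DIV 5 and 9; DMSO baseline, negative-direction fit.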

| Structure (SMILES) | outcome | AC50 |
| --- | --- | --- |
| FC(F)(F)C(F)(F)C(F)(F)C(F)(F)C(F)(F)C(F)(F)CCI | inactive | – |
| C=CCc1ccc(O)c(OC)c1 | inactive | – |
| CC(C)c1ccc(C(=O)N=C(N)N)cc1S(C)(=O)=O | inactive | – |
| CC(=O)Oc1ccccc1C(=O)O | inactive | 15000 nM (active) |
| CCCc1cc(=O)[nH]c(=S)[nH]1 | inactive | – |
| C[Si]1(C)O[Si](C)(C)O[Si](C)(C)O[Si](C)(C)O1 | inactive | – |
| OC[C@@H](O)[C@@H](O)[C@H](O)[C@H](O)CO | inactive | – |
| O=c1[nH]cc(F)c(=O)[nH]1 | – | 756 nM (active) |
| Cc1cc(=O)[nH]c(=S)[nH]1 | inactive | – |

assay: CCTE_Shafer_MEA_dev_correlation_coefficient_mean: CCTE's Neural Network Formation Assay for Mean Correlation Coefficient, Shafer Lab (AID 2284093);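 on AC50: well mean pairwise spike train correlation integrated as AUC over recording days 5 to 12; potency fitted for loss of correlation relative to DMSO vehicle wells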
How it was run: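 Read-out: well-mean correlation coefficient of spike trains between electrode pairs, collapsed over four recording days as trapezoidal area-under-the-curve. Developing rat cortical neuron networks grown on MEAs received test chemical continuously from plating.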

| Structure (SMILES) | outcome | AC50 |
| --- | --- | --- |
| FC(F)(F)C(F)(F)C(F)(F)C(F)(F)C(F)(F)C(F)(F)CCI | inactive | – |
| C=CCc1ccc(O)c(OC)c1 | inactive | – |
| CC(C)c1ccc(C(=O)N=C(N)N)cc1S(C)(=O)=O | inactive | – |
| CC(=O)Oc1ccccc1C(=O)O | inactive | – |
| CCCc1cc(=O)[nH]c(=S)[nH]1 | inactive | 23900 nM (active) |
| C[Si]1(C)O[Si](C)(C)O[Si](C)(C)O[Si](C)(C)O1 | inactive | – |
| OC[C@@H](O)[C@@H](O)[C@H](O)[C@H](O)CO | inactive | – |
| O=c1[nH]cc(F)c(=O)[nH]1 | – | 696 nM (active) |
| Cc1cc(=O)[nH]c(=S)[nH]1 | inactive | – |

assay: IUF_NPC1b_proliferation_BrdU_72hr: Leibniz Research Institute for Environmental Medicine (IUF) 72-hour Neural Progenitor Cell Bromodeoxyuridine (BrdU) Proliferation Assay (NPC1b) (AID 2284207)
How it was run: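 Human fetal cortex-derived (GW 16-19) neural progenitor spheres, 0.25-0.35 mm, one per well in EGF/FGF proliferation medium, exposed to compound for 72 h at 37C, pH 7.2-7.6. BrdU incorporation over the final 16 h read by luminescence ELISA, relative to DMSO.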

| Structure (SMILES) | AC50 | outcome |
| --- | --- | --- |
| CC(=O)Oc1ccccc1C(=O)O | 725 nM (active) | – |
| C[Si]1(C)O[Si](C)(C)O[Si](C)(C)O[Si](C)(C)O1 | – | inactive |
| OC[C@@H](O)[C@@H](O)[C@H](O)[C@H](O)CO | – | inactive |

assay: IUF_NPC1a_proliferation_area_72hr: Leibniz Research Institute for Environmental Medicine (IUF) 72-hour Neural Progenitor Cell Proliferation Area Assay (NPC1a) (AID 2284208)
How it was run: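 Read-out: increase in sphere area over 72 h by automated phase-contrast imaging, fitted in positive direction versus DMSO baseline. One hNPC sphere (0.25-0.35 mm) per well in EGF/FGF medium; growth-factor withdrawal served as positive control.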

| Structure (SMILES) | outcome |
| --- | --- |
| CC(=O)Oc1ccccc1C(=O)O | inactive |
| C[Si]1(C)O[Si](C)(C)O[Si](C)(C)O[Si](C)(C)O1 | inactive |
| OC[C@@H](O)[C@@H](O)[C@H](O)[C@H](O)CO | inactive |

assay: IUF_NPC1_viability_72hr: Viability Assessment at 72 hours in the Leibniz Research Institute for Environmental Medicine (IUF) Neural Progenitor Cell Proliferation Assay (NPC1) (AID 2284209)
How it was run: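 Spheres of primary human neural progenitors were plated singly in proliferation medium and treated for 72 h. Mitochondrial reduction of resazurin was then measured by fluorescence and analysed against DMSO controls.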

| Structure (SMILES) | outcome |
| --- | --- |
| CC(=O)Oc1ccccc1C(=O)O | inactive |
| C[Si]1(C)O[Si](C)(C)O[Si](C)(C)O[Si](C)(C)O1 | inactive |
| OC[C@@H](O)[C@@H](O)[C@H](O)[C@H](O)CO | inactive |

assay: CCTE_Mundy_HCI_Cortical_Synap_Neur_Matur_NeuriteSpotCountPerNeuriteLength: CCTE's Synaptogenesis and Neurite Maturation Assay in rat cortical cells for Neurite Spot Count per Neurite Length, Mundy Lab (AID 2284210)
How it was run: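 Synaptophysin spots per unit neurite length, measured by automated imaging of MAP2/synaptophysin/Hoechst-stained neurons. Cultures from rat cortex received chemical at DIV 7 with media change through DIV 12; glial growth arrested by AraC at DIV 5; DMSO baseline.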

| Structure (SMILES) | outcome |
| --- | --- |
| CC(=O)Oc1ccccc1C(=O)O | inactive |
| CCCc1cc(=O)[nH]c(=S)[nH]1 | inactive |
| C[Si]1(C)O[Si](C)(C)O[Si](C)(C)O[Si](C)(C)O1 | inactive |
| OC[C@@H](O)[C@@H](O)[C@H](O)[C@H](O)CO | inactive |
| O=c1[nH]cc(F)c(=O)[nH]1 | inactive |

assay: CCTE_Mundy_HCI_Cortical_Synap_Neur_Matur_BPCount: CCTE's Synaptogenesis and Neurite Maturation Assay in rat cortical cells for Branch Point Count, Mundy Lab (AID 2284211)
How it was run: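 HCI read-out of branch points from MAP2/synaptophysin/Hoechst immunofluorescence; rat cortical cultures, AraC DIV 5, dosing DIV 7, fixed DIV 12; fit in positive direction vs DMSO baseline.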

| Structure (SMILES) | outcome |
| --- | --- |
| CC(=O)Oc1ccccc1C(=O)O | inactive |
| C[Si]1(C)O[Si](C)(C)O[Si](C)(C)O[Si](C)(C)O1 | inactive |
| OC[C@@H](O)[C@@H](O)[C@H](O)[C@H](O)CO | inactive |

assay: CCTE_Mundy_HCI_Cortical_NOG_NeuriteCount: CCTE's Neurite Outgrowth Assay in rat cortical cells for Neurite Count, Mundy Lab (AID 2284212);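 further: cells fixed about two days after chemical exposure began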
How it was run: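 Rat cortical primary cells; compound added 2 h post-plating, 1/10 dilution of working solution. Anti-betaIII-tubulin/AF488 ICC; ArrayScan neurite count vs DMSO.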

| Structure (SMILES) | outcome |
| --- | --- |
| CC(=O)Oc1ccccc1C(=O)O | inactive |
| C[Si]1(C)O[Si](C)(C)O[Si](C)(C)O[Si](C)(C)O1 | inactive |
| OC[C@@H](O)[C@@H](O)[C@H](O)[C@H](O)CO | inactive |

assay: CCTE_Mundy_HCI_Cortical_NOG_NeuriteLength: CCTE's Neurite Outgrowth Assay in rat cortical cells for Neurite Length, Mundy Lab (AID 2284213)
How it was run: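 First, rat primary cortical cells were plated and, 2 h later, given test chemical as a 1/10 dilution. Finally, βIII-tubulin immunostaining enabled automated imaging of neurite length.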

| Structure (SMILES) | outcome |
| --- | --- |
| CC(=O)Oc1ccccc1C(=O)O | inactive |
| CCCc1cc(=O)[nH]c(=S)[nH]1 | inactive |
| C[Si]1(C)O[Si](C)(C)O[Si](C)(C)O[Si](C)(C)O1 | inactive |
| OC[C@@H](O)[C@@H](O)[C@H](O)[C@H](O)CO | inactive |
| O=c1[nH]cc(F)c(=O)[nH]1 | inactive |
